Measured values from PubChem BioAssay AID485288 (Southern Research Specialized Biocontainment Screening …, 2010).
Potency and affinity values are given separately. Active and inactive are the calls of the source. A call without a number means that no potency is given here. No rule for the calls is given here.

Target: Large T antigen (Simian virus 40) (UniProt P03070)
Experiment: inhibition of TAg ATP hydrolysis – biochemical, ADP-Hunter detection, purified TAg, synthesized compounds, set 3, SAR follow-up (AID 485288)

Chain of Large T antigen (Simian virus 40) (P03070 whole entry, looked up): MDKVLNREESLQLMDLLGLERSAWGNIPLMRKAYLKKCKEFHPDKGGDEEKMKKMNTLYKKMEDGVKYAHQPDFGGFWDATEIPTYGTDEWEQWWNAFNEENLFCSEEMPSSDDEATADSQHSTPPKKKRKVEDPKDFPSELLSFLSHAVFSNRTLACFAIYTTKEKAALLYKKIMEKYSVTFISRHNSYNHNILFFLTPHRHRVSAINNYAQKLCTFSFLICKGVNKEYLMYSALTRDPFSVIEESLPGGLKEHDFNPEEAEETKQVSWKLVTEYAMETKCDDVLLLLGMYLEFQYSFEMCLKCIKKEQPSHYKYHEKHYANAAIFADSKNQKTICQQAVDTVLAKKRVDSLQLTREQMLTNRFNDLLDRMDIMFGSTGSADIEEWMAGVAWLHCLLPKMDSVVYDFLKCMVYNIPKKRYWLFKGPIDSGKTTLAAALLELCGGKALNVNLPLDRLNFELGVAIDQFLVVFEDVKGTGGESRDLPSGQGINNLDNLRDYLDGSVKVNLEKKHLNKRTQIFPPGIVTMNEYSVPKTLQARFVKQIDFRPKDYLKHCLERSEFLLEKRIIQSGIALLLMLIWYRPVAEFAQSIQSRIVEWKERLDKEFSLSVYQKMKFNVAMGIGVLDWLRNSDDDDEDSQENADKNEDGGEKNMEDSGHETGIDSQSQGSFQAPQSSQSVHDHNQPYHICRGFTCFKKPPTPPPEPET

Cc1cc(C(C)(C)c2ccc(O)c(C)c2)ccc1O
outcome: inactive

CC(C)(c1ccccc1)c1ccc(O)cc1
outcome: inactive
